SENP7 block: blocks the human protease SENP7. Q9BQF6. recombinant SENP7, Z-RLRGG-aminoluciferin luminescence, 40 min. inhibition, % at 5 µM. 1.5% of 330,000 active. AID 434973;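 active = inhibition above about 50% at the single test dose, limit read from the data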;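 note: plate controls were DMSO with enzyme for no effect and no enzyme buffer wells for full effect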
LGR2 inh: inhibitors of bursicon-induced Drosophila LGR2 receptor cAMP signaling; inhibition, % at 9.99 µM; AID 720647; HEK293 LGR2, CRE-luciferase, bursicon-stimulated, 4 h; 0.35% of 380,000 active;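 active = drop in luminescence signal, shown as inhibition above about 50% in the replicate tests, limit read from the data, passing the limit was not always enough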;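 note: agonist challenge used bursicon conditioned medium at about half maximal strength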
SENP8 block-1: inhibitors of human SENP8 protease; Q96LD8; recombinant SENP8, Nedd8 substrate fluorescence; inhibition, % at 20 µM; 0.64% of 360,000 active; in the data active = inhibition mostly above about 40%, no sharp cut-off; inactive = mostly below about 27%
SENP8 block-2: inhibitors of human SENP8 protease; AID 2540; inhibition, % at 10 µM; 1.2% of 330,000 active; Q96LD8; purified SENP8, Z-RLRGG-aminoluciferin cleavage, luminescence; in the data active = inhibition above about 50%
SENP6 block: SENP6 protease inhibition; Q9GZR1; Recombinant SENP6 catalytic domain, aminoluciferin luminescence; inhibition, % at 10 µM; 1.8% of 330,000 active; AID 2599;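 active = inhibition above about 50% at the single tested dose, limit read from the data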;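 note: plate controls were DMSO wells with enzyme for no effect and DMSO wells lacking enzyme for full effect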
HSP90 refold inh: HSP90 refolding inhibition in rabbit reticulocyte lysate; luciferase refolding luminescence, 3 h; inhibition, % at 5.6 µM; 0.91% of 290,000 active; AID 1789;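 active = inhibition above the screen-wide mean plus 3 SD, computed separately per campaign, cut at about 16% in these data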;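 note: 0% = DMSO wells and 100% = 60 µM geldanamycin wells; inhibitors lower the luminescence because luciferase stays unfolded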
HSP90 inh confirm: HSP90 inhibition, confirmation assay; shares compounds with HSP90 refold inh; rabbit reticulocyte lysate, luciferase refolding luminescence, 3 h; inhibition, % at 5.9 µM; 64% of 2,300 active; in the data active = inhibition above about 18%;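 note: 0% = vehicle wells and 100% = reference inhibitor wells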
luciferase ctr: counter-screen for HSP90 inhibitors: inhibitors of firefly luciferase. shares compounds with HSP90 refold inh. purified native firefly luciferase, luminescence. inhibition, % at 5.9 µM. 48% of 2,300 active;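 active = inhibition above the mean inhibition of all tested sample wells plus 3 SD, cut at about 10% in these data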;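 note: 0% = DMSO with luciferase and 100% = wells lacking luciferase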
Starred values were filed as active, the others as inactive; nt = no result given. Compounds with a hit are over-represented: about 2.3% of the library has one in this group of screens.

SMILES	SENP7 block	LGR2 inh	SENP8 block-1	SENP8 block-2	SENP6 block	HSP90 refold inh	HSP90 inh confirm	luciferase ctr
O=C(O)c1ccc2noc(-c3ccccc3)c2c1	1	-9	-4	5	5	41*	12	-15
CCn1c(SCC(=O)NCc2ccco2)nc2ccccc2c1=O	4	-3	-10	-3	-10	-1	nt	nt
Cc1cc[n+](-c2[nH]c(=O)sc2/C=N/N=C(\[O-])c2ccccc2)cc1C	nt	-3	7	nt	nt	18*	-6	-14
O=C(C[C@H]1C[C@H]2c3cc(NC(=O)Nc4ccc(C(F)(F)F)cc4)ccc3O[C@H]2[C@H](CO)O1)NCc1cccnc1	nt	6	nt	nt	nt	nt	nt	nt
NC(=S)N/N=C/c1ccc(C23CC4CC(CC(C4)C2)C3)cc1	-5	nt	nt	2	20	24*	8	-32
CCCc1cc(=O)oc2cc(OCc3ccc(C(=O)O)cc3)ccc12	1	-53	-170	6	21	22*	16	-22
Cc1cc(/C=C(\C#N)C(=O)N2CCOCC2)c(C)n1C1CCCC1	9	52*	-51	12	27	37*	52*	48*
O=C(NCCc1ccncc1)[C@H]1[C@H](CO)[C@H]2Cn3c(ccc(-c4ccccc4)c3=O)[C@@H]1N2	nt	0	nt	nt	nt	nt	nt	nt
O=C(NCc1ccc(Cl)cc1)N1CCN(S(=O)(=O)c2ccccc2)CC1	4	7	5	1	-4	38*	-1	-6
COc1ccc2c3c([nH]c2c1)[C@H](CO)N(C(=O)Nc1ccccc1F)CC31CN(C(=O)C2CC2)C1	nt	38	nt	nt	nt	nt	nt	nt
CN(C)S(=O)(=O)Oc1ccsc1C(=O)Nc1cccc(Cl)c1	-6	nt	27	-14	-8	3	nt	nt
O=C(N[C@H]1C=C[C@@H](CC(=O)N2CCOCC2)O[C@@H]1CO)c1ccc2c(c1)OCO2	nt	-9	nt	nt	nt	nt	nt	nt
Cc1cc(=O)[nH]c(-n2[nH]c(C)cc2=O)n1	2	3	25	-1	-2	-2	nt	nt
C[n+]1ccccc1/C=C1\Sc2ccccc2N1CCO	-2	-20	18	15	-8	18*	0	-2
C=CCn1c(SCC(=O)Nc2cc(C)on2)nnc1C1COc2ccccc2O1 (stereo not drawn)	-13	nt	-6	-10	-16	3	nt	nt
Cc1nnsc1C(=O)N/N=C/c1ccccc1	17	11	10	-11	26	-3	nt	nt
O=C1OCCC1Sc1nnc(-c2ccc(Cl)cc2Cl)o1 (stereo not drawn)	28	74*	10	14	37	33*	67*	57*
O=C(NCCCN1CCOCC1)[C@H]1N[C@H]2c3ccc(C4=CCCCC4)c(=O)n3C[C@H]2[C@@H]1CO	nt	19	nt	nt	nt	nt	nt	nt
COc1ccc(NC(=O)N(C)C[C@@H]2OCc3ccccc3-c3ccccc3C(=O)N([C@H](C)CO)C[C@H]2C)cc1	nt	10	nt	nt	nt	nt	nt	nt
CC(C)CC(=O)N1CC(=O)Nc2ccc(F)cc2C1c1ccccc1 (stereo not drawn)	6	4	17	1	-9	39*	-6	-10
CC(C)CC#Cc1ccc([C@@H]2[C@H]3CN(C(=O)c4cnccn4)CC(=O)N3[C@H]2CO)cc1	nt	-22	nt	nt	nt	nt	nt	nt
COc1ccc(C(=O)NC2CCN(C(=S)Nc3cccc(C)c3)CC2)cc1	2	1	10	2	-30	21*	5	-1
C=CCn1c(C)cc(C(=O)COC(=O)CNC(=O)c2ccccc2)c1C	-7	47	18	-6	-12	17*	6	29*
CCCCOC(=O)Nc1nnc(CC)s1	0	nt	12	4	-28	29*	1	-20
O=C1CC(C(=O)O)S/C(=N\N=C\c2ccc(Br)cc2)N1 (stereo not drawn)	-8	-12	24	-12	4	27*	22*	-14
CC(/C=C/c1ccccc1)=N/O	1	nt	21	-18	24	-3	nt	nt
Cc1ccc(S(=O)(=O)/N=C2/C=C(Sc3ncn[nH]3)C(=O)c3ccccc32)c(C)c1	nt	nt	nt	nt	nt	85*	44*	38*
CCCc1sc(N/N=C/c2ccccn2)nc1-c1ccc(F)cc1	-5	nt	6	-3	-9	64*	-2	-11
